According to PubChem BioAssay AID1159580 (chemical genetic matrix, 2015):
“And” between values parts separate entries of the source, which are not always exact repeats. Equal values may be shown once. The campaign covered roughly 5,500 compounds. About 2,000 (36%) were called active. Another 18% or so got no clear call; they are omitted. No stated cut-off is given here; in the data, active means normalized growth mostly below about 0.91 (no sharp cut-off); inconclusive means no clear call, values can overlap the other calls; inactive means mostly above about 0.92. The list shows a part of the results.

Assay: chemical genetic growth profiling, strain panel (AID 1159580);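 further: tested at 20 µM; growth read once vehicle control cultures reached saturation at 30 °C; 1 = growth at the plate median or of vehicle wells; lower values mean less growth of the strain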
Settings: S. cerevisiae deletion strains, growth OD

Measured: normalized growth

COc1cc(C(=O)O)cc(OC)c1O
inactive: locus YBR021W, strain FUR4, active compounds read low 1.08 | locus YBR229C, strain ROT2, active compounds read low 0.951 | locus YCL029C, strain bik1, active compounds read low 0.976 | locus YDL035C, strain GPR1, active compounds read low 1.01 | locus YDL074C, strain BRE1, active compounds read low 0.961 | locus YDL101C, strain DUN1, active compounds read low 0.982 | locus YDL185W, strain tfp1, active compounds read low 0.987 | locus YDL192W, strain arf1, active compounds read low 0.98 | locus YDR101C, strain arx1, active compounds read low 0.972 | locus YDR150W, strain NUM1, active compounds read low 0.979 | locus YDR162C, strain NBP2, active compounds read low 1.01 | locus YDR318W, strain mcm21, active compounds read low 1 | locus YDR388W, active compounds read low 0.978 | locus YDR502C, strain sam2, active compounds read low 0.982 | locus YEL061C, strain CIN8, active compounds read low 0.986 | locus YER110C, active compounds read low 0.977 | locus YER155C, strain BEM2, active compounds read low 1 | locus YER167W, strain BCK2, active compounds read low 1 | locus YGL078C, strain dbp3, active compounds read low 0.986 | locus YGL086W, strain mad1, active compounds read low 0.978 | locus YGL248W, strain PDE1, active compounds read low 0.985 | locus YGR135W, strain pre9, active compounds read low 1.05 | locus YGR229C, strain SMI1, active compounds read low 1.01 | locus YGR252W, strain gcn5, active compounds read low 1.04 | locus YHR030C, strain SLT2, active compounds read low 1.04 and 0.994 | locus YHR079C, strain IRE1 (second series), active compounds read low 0.977 | locus YHR079C, strain IRE1, active compounds read low 1.02 | locus YHR094C, strain hxt1, active compounds read low 0.984 | locus YHR129C, strain ARP1, active compounds read low 0.997 | locus YHR200W, strain rpn10, active compounds read low 0.98 | locus YIL066C, strain RNR3, active compounds read low 0.981 | locus YIL073C, strain SPO22, active compounds read low 0.983 | locus YIL125W, strain kgd1, active compounds read low 0.987 | locus YIR030C, strain dcg1, active compounds read low 0.988 | locus YJL095W, strain BCK1, active compounds read low 1.03 and 0.981 | locus YJL134W, strain LCB3, active compounds read low 0.994 | locus YJL168C, strain set2, active compounds read low 0.975 | locus YJL187C, strain SWE1 (second series), active compounds read low 0.971 | locus YJR043C, strain POL32, active compounds read low 0.991 | locus YJR066W, strain TOR1, active compounds read low 0.96 | locus YJR075W, strain HOC1, active compounds read low 0.997 | locus YKL009W, strain mrt4, active compounds read low 0.983 | locus YKL068W, active compounds read low 0.989 | locus YKL085W, strain MDH1 (second series), active compounds read low 0.983 | locus YKL085W, strain MDH1, active compounds read low 0.983 | locus YKR001C, strain vps1, active compounds read low 0.981 | locus YLR039C, strain RIC1, active compounds read low 0.952 | locus YLR058C, strain SHM2, active compounds read low 0.98 | locus YLR102C, strain apc9, active compounds read low 0.985 | locus YLR113W, strain HOG1, active compounds read low 1.01 | locus YLR262C, strain YPT6, active compounds read low 0.963 | locus YLR268W, strain sec22, active compounds read low 0.991 | locus YLR330W, strain CHS5, active compounds read low 0.996 | locus YLR342W, strain FKS1 (second series), active compounds read low 1.05 | locus YLR371W, strain rom2, active compounds read low 0.965 | locus YLR418C, strain cdc73, active compounds read low 1.01 | locus YML016C, strain PPZ1, active compounds read low 0.984 | locus YML032C, strain rad52, active compounds read low 0.975 | locus YML124C, strain tub3, active compounds read low 0.979 | locus YMR078C, strain ctf18, active compounds read low 0.977 | locus YMR223W, strain ubp8, active compounds read low 1.04 | locus YMR307W, strain GAS1, active compounds read low 1.01 | locus YNL067W, strain RPL9B, active compounds read low 0.962 | locus YNL128W, strain TEP1, active compounds read low 0.989 | locus YNL183C, strain NPR1, active compounds read low 0.979 | locus YNL233W, strain BNI4, active compounds read low 0.982 | locus YNL250W, strain rad50, active compounds read low 0.976 | locus YNL271C, strain bni1, active compounds read low 0.987 | locus YNL298W, strain CLA4, active compounds read low 0.994 | locus YNL307C, strain MCK1, active compounds read low 0.987 | locus YNR052C, strain pop2, active compounds read low 0.993 | locus YOL012C, strain htz1 1.1 | locus YOL147C, strain pex11, active compounds read low 0.984 | locus YOR061W, strain CKA2, active compounds read low 0.964 | locus YOR069W, strain VPS5, active compounds read low 0.995 | locus YOR136W, strain idh2, active compounds read low 0.971 | locus YOR144C, strain elg1, active compounds read low 0.991 | locus YOR184W, strain ser1, active compounds read low 0.992 | locus YOR231W, strain MKK1, active compounds read low 1.04 | locus YOR316C, strain cot1, active compounds read low 0.97 | locus YPL241C, strain CIN2, active compounds read low 0.999 | locus YPL256C, strain CLN2, active compounds read low 1.04 | locus YPR119W, strain clb2, active compounds read low 0.97 | locus YPR141C, strain kar3, active compounds read low 0.969 | locus YPR163C, strain tif3, active compounds read low 0.989 | locus YPR167C, strain met16, active compounds read low 0.988 | strain wtn01, active compounds read low 1
